In the supplement of paper PMC3334620:
In all, about 33,000 sequences were measured (“E-score (-0.5 to 0.5)”: median about -0.012, highest 2% from about 0.27 on). The full list was thinned out, with the highest values kept by preference.

What follows are sequences tested against T1, Vhr1 (UniProt P40522) (assay: PBM E-score (8-mer binding enrichment) (E-score (-0.5 to 0.5)); higher = stronger / more preferred TF binding). Conditions: protein concentration: 200 nM; construct: GST-full length.
T1 sequence: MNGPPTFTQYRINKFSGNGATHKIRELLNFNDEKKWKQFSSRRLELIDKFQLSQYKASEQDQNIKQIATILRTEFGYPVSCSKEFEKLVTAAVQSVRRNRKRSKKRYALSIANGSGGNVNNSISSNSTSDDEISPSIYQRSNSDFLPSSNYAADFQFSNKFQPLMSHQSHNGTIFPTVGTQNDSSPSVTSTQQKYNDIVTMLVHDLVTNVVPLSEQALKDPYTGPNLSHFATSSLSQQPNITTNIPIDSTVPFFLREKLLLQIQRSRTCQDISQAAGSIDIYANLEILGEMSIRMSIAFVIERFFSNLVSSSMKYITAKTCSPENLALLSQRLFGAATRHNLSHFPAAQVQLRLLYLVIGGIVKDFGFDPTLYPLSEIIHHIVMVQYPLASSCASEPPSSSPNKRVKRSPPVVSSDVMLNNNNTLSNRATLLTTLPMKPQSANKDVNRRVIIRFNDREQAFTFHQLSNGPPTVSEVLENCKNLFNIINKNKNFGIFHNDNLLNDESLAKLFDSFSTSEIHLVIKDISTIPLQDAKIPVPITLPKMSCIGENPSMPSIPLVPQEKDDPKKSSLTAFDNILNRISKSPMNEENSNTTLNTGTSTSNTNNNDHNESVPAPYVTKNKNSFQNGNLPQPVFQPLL
Protocol: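 Universal 'all 10-mer' protein binding microarrays (Agilent AMADID 015681) probed with GST-tagged S. cerevisiae TFs (full-length or DBD) made by in vitro transcription/translation (PURExpress), about 100-200 nM. Bound TF was detected with fluorescent anti-GST. Each ungapped 8-mer (which stands for itself and its reverse complement) is scored by the PBM enrichment score (E-score), a modified Wilcoxon-Mann-Whitney statistic from -0.5 to +0.5, computed with the Universal PBM Analysis Suite. Scale: above 0.35 generally sequence-specific binding.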

Row | Sequence | PBM E-score
1 | CACCCGCC | 0.329
2 | AACACAGC | 0.229
3 | CTTAACCC | -0.213
4 | ACAGGTCC | -0.195
5 | CTCATAAC | 0.00985
6 | ACGTGACG | -0.137
7 | CAACGCTA | -0.125
8 | GGCGTTAC | -0.119
9 | ATATTCTA | 0.122
10 | CATCCTCG | 0.124
11 | ACATGAGA | 0.273
12 | TCACCCCA | 0.305
13 | CCAGTCAC | 0.296
14 | ACGAATCA | 0.336
15 | GCGAGCAA | -0.12
16 | CATGTATC | 0.18
17 | GAGACTCC | 0.286
18 | ACTCGCCG | 0.306
19 | CCGCTAGC | -0.266
20 | AATGCTAC | 0.072
21 | ACACTCAG | -0.0414
22 | ACGTCCAG | -0.147
23 | CCCCCTCC | -0.0898

Row | Sequence | PBM E-score
24 | CGCCCGAC | 0.342
25 | GATACACC | 0.197
26 | ACCCACTG | 0.22
27 | ACTCGCTG | 0.0751
28 | CGTCGGCC | -0.143
29 | GCTTGCAC | -0.0624
30 | CGATGGGC | 0.297
31 | GGGAATGA | 0.169
32 | GACCCAAA | 0.0473
33 | AGGCATCG | -0.22
34 | ACAATATC | 0.0645
35 | CCCATGAA | 0.0105
36 | AAGCCACT | -0.0197
37 | CCTCATCC | -0.182
38 | CTCCCCGC | 0.325
39 | AGTTGGAT | 0.127
40 | GACTCAAA | 0.266
41 | AGGACGCG | -0.226
42 | AGTTACAT | -0.043
43 | AGGCCCGG | -0.234
44 | AAGTAGAC | -0.0556
45 | AGAGTATC | -0.0198
46 | TCTCAACA | 0.113

Row | Sequence | PBM E-score
47 | GCAAGTAC | -0.109
48 | GCGAACAC | -0.0481
49 | AATATCAA | 0.0811
50 | CATCACCA | 0.167
51 | CAGGAGTC | 0.373
52 | CAAAGTTC | -0.0789
53 | GTAGCGAA | -0.027
54 | CCATCTGC | 0.0983
55 | AGGTGGAA | 0.0199
56 | GAATCATA | 0.397
57 | ATGGGCTC | 0.272
58 | CACGAATC | 0.288
59 | CGTCATTC | 0.177
60 | CTGCACAC | 0.045
61 | CGAGCTCA | 0.144
62 | CTAGAGGC | -0.341
63 | CGTGTCTA | 0.124
64 | ACGGTAGT | 0.125
65 | CCTCACCA | -0.00516
66 | GAACCTGA | 0.0239
67 | AGTCACGC | 0.426
68 | CGAGATTA | 0.0687
69 | AAAGTAGG | -0.0386

Row | Sequence | PBM E-score
70 | AGACTCGC | 0.136
71 | GTGCTTAA | -0.136
72 | ACCCATAG | 0.0609
73 | ATTCACGC | 0.117
74 | CTGAACCA | 0.245
75 | GGCGCGAC | 0.275
76 | GGGATTTA | -0.29
77 | CCTAGTCG | 0.0391
78 | CTATGGCA | -0.132
79 | CGTACTCC | -0.0124
80 | ATTCAATA | -0.0197
81 | CACAGCCC | -0.0755
82 | ATGACCAC | 0.176
83 | ATTGAGTA | 0.308
84 | AGATCCCG | 0.297
85 | CTCACGCA | 0.29
86 | GAGTCCGC | 0.224
87 | CTATATCC | -0.00727
88 | GATATACA | 0.113
89 | ACCTACGT | -0.0787
90 | CCGGGTGA | 0.208
91 | TCAGTCAA | 0.114
92 | ACCCTAAT | -0.0655

Row | Sequence | PBM E-score
93 | ACGCTCCC | -0.108
94 | CGAGTCAA | 0.278
95 | CTGGACCC | -0.213
96 | CCGTTTAG | -0.0628
97 | CCCGTGAA | -0.0611
98 | CCTGACTC | 0.479
99 | CCGCGCGA | 0.22
100 | AGAGCGAC | 0.0123
101 | CGAATCAA | 0.127
102 | ACGACTCT | 0.261
103 | AGTATGAA | 0.203
104 | CGAAGTGC | -0.107
105 | AGGAATCC | 0.119
106 | GAGATTCA | 0.0192
107 | AAAATCAT | 0.151
108 | GGGCTTAC | -0.00595
109 | CCCGCCGA | 0.00185
110 | ATGACTAG | 0.369
111 | ATGCTGGA | -0.001
112 | GTCCGGAC | 0.273
